This is a sample that favours compounds with a hit; in the whole collection about 2.4% have one here.
FEN1 inh: human FEN1 inhibition | P39748 | Recombinant FEN1 flap cleavage, fluorescence, 15 min | Potency, µM (titrated, usually from 114 µM), for inactives: at the top dose activity change, negative = inhibition, actives largely listed as inhibitors | hit rate 0.35% among 390,000 | AID 588795; note: % is set by controls: 0 for no effect and ±100 for the full control effect; nearly all actives have a fitted effect of over 65% in size
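Enzyme 10 nM, 15 min RT preincubation with compound; start with substrate 50 nM final; reads at 0 and 15 min; qHTS titration, four-parameter Hill fit.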
POLH inh: blocks human DNA polymerase eta activity; Q9Y253; recombinant Pol eta, fluorescent DNA replication assay; hit rate 1.2% among 390,000; AID 588591; Potency, µM (top dose mostly 114 µM), for the others: top-dose activity change, negative = inhibition, actives largely listed as inhibitors; note: % is set by controls: 0 for no effect and ±100 for the full control effect
Target sequence (Q9Y253 whole entry, looked up): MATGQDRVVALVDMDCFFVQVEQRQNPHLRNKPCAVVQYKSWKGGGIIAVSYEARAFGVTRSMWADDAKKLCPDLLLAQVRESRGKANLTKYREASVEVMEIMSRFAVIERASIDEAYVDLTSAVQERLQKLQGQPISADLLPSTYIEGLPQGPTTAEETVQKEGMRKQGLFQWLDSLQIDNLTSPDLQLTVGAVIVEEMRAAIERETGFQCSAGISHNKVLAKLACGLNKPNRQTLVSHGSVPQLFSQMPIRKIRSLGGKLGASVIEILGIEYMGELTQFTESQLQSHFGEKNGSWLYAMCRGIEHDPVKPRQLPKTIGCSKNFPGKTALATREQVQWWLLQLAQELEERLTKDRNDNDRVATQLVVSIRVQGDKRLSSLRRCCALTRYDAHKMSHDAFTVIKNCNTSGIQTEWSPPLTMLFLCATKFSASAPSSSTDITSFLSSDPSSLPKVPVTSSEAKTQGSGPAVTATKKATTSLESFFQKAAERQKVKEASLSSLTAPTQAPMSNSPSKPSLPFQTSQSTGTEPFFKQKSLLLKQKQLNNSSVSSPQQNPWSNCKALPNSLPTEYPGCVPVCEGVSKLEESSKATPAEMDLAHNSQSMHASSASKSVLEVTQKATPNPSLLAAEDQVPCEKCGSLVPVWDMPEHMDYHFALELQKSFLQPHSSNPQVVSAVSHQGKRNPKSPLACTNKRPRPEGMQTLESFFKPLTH
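Pol eta (10 nM) was preincubated with compounds for 15 min at room temperature, after which fluorescent replication substrate (50 nM final) was added to start the reaction. Fluorescence was read kinetically at 0 and 10 min.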
TDP1 block: TDP1 (human) enzyme inhibition. Q9NUW8. recombinant TDP1, AlphaScreen DNA substrate cleavage. Potency, µM (highest dose often 130 µM), inactives show at the top dose activity change, negative = inhibition, usual class: inhibitors. hit rate 0.28% among 350,000. AID 485290; note: % is set by controls: 0 for no effect and ±100 for the full control effect; nearly all actives have a fitted effect of over 40% in size
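E. coli-derived human Tdp1, 1 nM final. Cpd preinc 15 min RT; substrate 15 nM final, 5 min RT; AS bead mix 10 ug/ml final, 10 min RT. Signal loss = tyrosine-FITC cleavage. No-enzyme wells = max signal.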
POLI inh: DNA polymerase iota (human) inhibition | Q9UNA4 | hit rate 1% among 390,000 | AID 588590 | Pol iota fluorescent replication assay, 10 min | Potency, µM (series often up to 115 µM), for inactives: at the top dose activity, negative = inhibition, hits mostly inhibitors
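Fluorescent replication assay read twice, at 0 min and 10 min after adding 50 nM (final) substrate. Enzyme (10 nM) and compounds were first incubated 15 min at room temperature; enzyme-free buffer wells were negative controls.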
Pol beta inh: DNA polymerase beta (human) inhibition. P06746. Pol beta primer extension/strand displacement, fluorescence kinetic. Potency, µM (series often up to 114 µM), inactives show at the top dose activity change, negative = inhibition, hits mostly inhibitors. hit rate 1.3% among 340,000; note: % is set by controls: 0 for no effect and ±100 for the full control effect
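Reaction started by 50 nM substrate onto compound-treated Pol beta (10 nM, 15 min preincubation, room temperature); plates read at 0 min and 10 min. Normalized concentration-effect data fitted by four-parameter Hill equation.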
Pol kappa inh: DNA polymerase kappa (human) inhibition. Q9UBT6. purified Pol kappa, fluorescent DNA synthesis assay, 10 min. Potency, µM (doses to about 107 µM), for inactives: top-dose activity, negative = inhibition, usual class: inhibitors. hit rate 0.53% among 400,000. AID 588579; note: % is set by controls: 0 for no effect and ±100 for the full control effect
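Activity was followed as the change in fluorescence between reads at 0 and 10 min after starting the reaction with 50 nM substrate. Beforehand, 10 nM polymerase had been preincubated with compound for 15 min at room temperature.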
Active calls of the source: *; ? = inconclusive; nt = not tested or not shown; ! = repeats disagree; [ ] = dose if it differs, or a comment. Calls come from the whole dose curve; as a rule, active = well fitted curve in the direction sought with a large enough effect; inconclusive = small, poorly fitted or top-dose-only effect, or another doubt; inactive = no such curve, though single readings can be large; an effect the other way counts as inactive or inconclusive. Potency is the fitted concentration of half-maximal effect.

SMILES	FEN1 inh	POLH inh	TDP1 block	POLI inh	Pol beta inh	Pol kappa inh
Cc1ccc(NC(=O)c2ccc3c(c2)NC(=O)c2ccccc2S3)c(Cl)c1	5%	-25%	0%	79µM*	?	9%
C#CCSc1nsc(SCC#C)c1C#N	?	18µM*	-8%	20µM*	45µM*	?
CSC1=NSC2=NC(=O)/C(=C\c3ccc(OC(=O)c4ccco4)cc3)C(=N)N12	-3%	?	3%	?	-29%	-31%
CCN(c1ccc(OC)cc1)S(=O)(=O)c1nnc(NC(=O)c2ccco2)s1	13%	?	6%	?	?	-24%
CC(=O)N1CCc2c(sc(NC(=O)CSc3ccccc3)c2-c2nc3ccccc3s2)C1	7%	?	-5%	?	4%	-12%[60.1 µM]
Cc1nnc(Sc2cc(C(=O)NCc3ccco3)c3ccccc3n2)s1	-10%	?	1%	?	22µM*	-12%
Cc1cc(=O)[nH]c(N/N=C/c2ccco2)n1	8%	-5%	4%	12%	-16%	-6%
CN(C)c1c(Br)cc(C=O)cc1Br	-4%	nt	nt	9%	nt	3%
COc1c(Br)cc(/C=N/n2c(-c3ccccc3)n[nH]c2=S)c(O)c1Br	?	79µM*	nt	?	3.5µM*	2µM*
Cc1cc2[nH]c(=O)c(=O)[nH]c2cc1S(=O)(=O)N1CCN(c2cccc(C(F)(F)F)c2)CC1	19%	3%	0%	?	?	-24%
COc1ccc(CN(Cc2ccccc2)S(=O)(=O)c2ccccc2)cc1COc1ccc(NC(C)=O)cc1	nt	nt	1%	nt	nt	nt
Cc1cc(C(=O)O)ccc1-n1c(C)cc(/C=C(/C#N)C(=O)Nc2ccccc2)c1C	1%	?	nt	79µM*	-5%	-9%
CC1CN(c2ccccc2)C(=O)CS1 (configuration not stated)	-4%	20µM*	7%	?	45µM*	-25%
O=C(CNS(=O)(=O)c1ccc(Br)cc1)OCc1cc(=O)n2cc(Br)ccc2n1	nt	nt	nt	nt	35µM*	nt
CC(C)Cc1ccc(S(=O)(=O)NCc2nc3cccnc3n2Cc2ccccc2)cc1	1%	-13%	3%	17%	?	-10%[60.1 µM]
O=C(COc1ncnc2sccc12)N1CCN(C(=O)c2ccco2)CC1	1%	?	nt	20µM*	40µM*	?
CCCOc1ccc(C2C(C(=O)c3ccc(C)o3)=C(O)C(=O)N2Cc2ccco2)cc1 (configuration not stated)	-11%	-24%	10%	?	40µM*	-12%
COc1ccc(C(=O)COC(=O)/C=C/c2ccco2)cc1F	17%	?	nt	35µM*	nt	?
CCn1c(C)c(C)c2cc(C(=O)NCC(C)c3ccccc3)ccc21 (configuration not stated)	5%	-16%	8%	?	3%	-2%
O=C(/C=C1\NC2(CCCC2)Cc2ccccc21)C(=O)N/N=C/c1ccc(O)c(O)c1	-31%	11µM*	-3%	?	2µM*	-39%
Fc1ccc(Br)cc1C1C=C(c2ccc(Br)s2)Nc2ncnn21 (configuration not stated)	9%	28µM*	5%	?	10µM*	-9%
Cc1cccc(C)c1OCc1nnc(NC(=O)CSc2ccc(Cl)cc2)s1	25%	-6%	4%	2%	-17%	-1%
COc1cc(OC)cc(-c2nnc3n2N=C(c2ccc(OC)c(OC)c2)CS3)c1	nt	nt	11%	nt	nt	nt
